The entries come from a sample that favours hits as a whole.
FECH block: human FECH heme synthesis enzyme inhibition | 20,000 compounds, 3.3% hits | purified FECH, Ni-mesoporphyrin absorbance 550 nm | calls only at 10 µM (by protocol) | P22830;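 active means enzyme reaction rate more than 3 SD below the solvent-only control wells on the same plate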;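 further: lower slope than DMSO wells means FECH inhibition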
Target sequence (P22830 whole entry, looked up): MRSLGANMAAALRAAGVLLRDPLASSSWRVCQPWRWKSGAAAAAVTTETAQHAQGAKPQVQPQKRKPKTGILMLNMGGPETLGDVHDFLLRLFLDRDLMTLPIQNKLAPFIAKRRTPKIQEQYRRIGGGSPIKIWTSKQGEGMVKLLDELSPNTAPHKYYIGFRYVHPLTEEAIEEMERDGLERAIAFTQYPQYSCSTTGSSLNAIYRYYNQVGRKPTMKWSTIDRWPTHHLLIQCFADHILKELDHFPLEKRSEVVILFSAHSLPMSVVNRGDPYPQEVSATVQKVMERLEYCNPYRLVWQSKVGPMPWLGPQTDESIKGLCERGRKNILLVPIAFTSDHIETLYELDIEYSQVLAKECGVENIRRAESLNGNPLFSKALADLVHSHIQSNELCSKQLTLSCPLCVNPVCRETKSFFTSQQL
Calls only; n = inactive; + = active, no number.

SMILES | FECH block
Cc1cnc(NCCCC2CCOC2)nc1N(C)C (centres undefined) | n
Cc1ccc(NC(=O)CNc2nccc(-c3ccc(C)nc3C)n2)c(F)c1 | n
CC(=O)Nc1cccc(-c2ncc(C(F)(F)F)cc2Cl)c1 | n
CCCc1cc(Sc2ccc(NS(=O)(=O)c3ccc(C)cc3C)cc2)n2ncnc2n1 | n
CCOc1ccc(Nc2nc(NCC3CCCO3)nc3c2cnn3-c2ccccc2)cc1 (centres undefined) | +
C=Cc1ccc(CN(c2nc3nc(C)cc(C)n3n2)S(=O)(=O)c2ccc(Cl)cc2)cc1 | n
Cc1cc(N(C)C)nc(N2CCN(S(=O)(=O)c3ccc(Oc4ccccc4)cc3)CC2)n1 | n
O=C(c1ccccc1)N1CCN(C(=O)c2cccc3nccnc23)CC1 | n
CC(C)(C)CNC(=O)c1[nH]cnc1C(=O)NC1CC1 | n
CCSc1nnc(NC(=O)CN2C[C@H](O)[C@@H](N3CCCC3)C2)s1 | n
COc1cc(NC(=O)N2CCC(n3cnc4cccnc43)CC2)cc(OC)c1OC | n
CC(C)CCNC(=O)c1nc[nH]c1C(=O)NCC(C)C | n
Cc1ccc(N(Cc2nc3nc(C)cc(C)n3n2)C(=O)c2ccco2)cc1 | n
Cn1c(=O)c(C(=O)Nc2ccccc2Br)nc2ccccc21 | n
COc1cccc(-c2cn[nH]c2C2CCN(C(=O)CN3CCOCC3)CC2)c1 | n
CNc1cc(C(=O)NCCC2=CSC3=NCCCN23)ccn1 | n
CCCC(=O)Nc1cccc(OCc2cc(=O)n3cc(Cl)ccc3n2)c1 | n
O=C(CN1CCCN(Cc2ccccc2Cl)S1(=O)=O)Nc1ccccc1 | n
COc1cccc(OC)c1-c1ccc2nc(CO)[nH]c2c1 | +
CCc1ccccc1NC(=O)NCCn1c(-c2ccncc2)nc2cccnc21 | n
Cc1ccc(-c2nc(CSc3nc4c(c(=O)[nH]3)CCC4)c(C)o2)cc1 | n
CN1CCCC(CCNC(=O)CCN2CCCCO2)C1 (centres undefined) | n
Cc1ccc(NCc2cc(=O)n3[nH]c(NCc4ccccc4Cl)nc3n2)cc1 | +
CCOc1ccccc1C(=O)Nc1ccccc1Sc1c(CC)c(C)nc2ncnn12 | n
CCc1c(C)nc2ncnn2c1Sc1ccccc1NC(=O)Cc1ccc(OC)cc1 | +
SMILES | FECH block
CCc1c(C)nc2ncnn2c1Sc1ccc(NC(=O)NCc2ccccc2)cc1 | +
COc1ccc(NC(=O)CN2CCN(Cc3ccc(C)cc3)S2(=O)=O)cc1 | n
CSc1nccc(-c2ccc(Cl)cc2Cl)n1 | +
Cc1ccc2[nH]c3c(=O)n(CCC(=O)NCCc4ccc(S(N)(=O)=O)cc4)cnc3c2c1 | n
COC(=O)c1ccc(NC(=O)CN2CCCN(Cc3ccccc3)S2(=O)=O)cc1 | n
O=C(O)C1CC(=O)N(CCCn2cncn2)C1 (centres undefined) | n
Cc1cc(C)c(S(=O)(=O)NCc2nc3cccnc3n2C2CC2)cc1C | n
CCc1ccccc1NS(=O)(=O)c1cc(C(=O)N2CCCC2)cs1 | n
CC(=O)Nc1ccc(C(=O)N2CCOC(C(F)(F)F)C2)c(O)c1 (centres undefined) | n
CCCc1cc(=O)n2[nH]c(CNc3cccc(C(F)(F)F)c3)nc2n1 | +
Cc1cc(Cl)ccc1NS(=O)(=O)c1cc(N2C(=O)CCS2(=O)=O)ccc1C | n
Cc1ccc(NS(=O)(=O)c2cc(N3C(=O)CCS3(=O)=O)ccc2C)cc1C | n
CC(=O)N1CCn2nc(C(=O)N(Cc3ccc4[nH]ccc4c3)C3CC3)cc2C1 | n
CCCc1c(C)nc2ncnn2c1Sc1ccc(NC(=O)c2ccc(OC)c(OC)c2)cc1 | +
Cc1ccc(N2C(=O)CCS2(=O)=O)cc1S(=O)(=O)N1CCN(c2ccccc2)CC1 | n
O=C(O)c1ccc(-c2c(N3CCCC3)cn[nH]c2=O)s1 | n
O=C1NCC2(CCCN(C(=O)CCn3cnc4ccccc43)CC2)O1 (centres undefined) | n
COCc1c(C(=O)N2CC3CC4CC2C[C@@H](C4)C3)noc1C | n
Cc1nnc(NC(=O)c2ccc(=O)n(Cc3ccc(Cl)cc3)c2)s1 | n
CCN1C(SCC(=O)Nc2ccccc2F)=NS(=O)(=O)c2ccccc21 | +
CCc1ccccc1NCc1cc(=O)n2[nH]c(NCc3ccccc3Cl)nc2n1 | +
Cc1ccc(-c2cc(C(=O)NCc3ccc(S(N)(=O)=O)cc3)no2)cc1 | n
Cc1ccc(C2=CC(c3ccc(Cl)cc3)n3nc(NC(=O)c4ccco4)nc3N2)cc1 (centres undefined) | +
CCc1c(C)nc2ncnn2c1Sc1ccc(NC(=O)Nc2cc(OC)ccc2OC)cc1 | n
O=C(CN1C(=O)c2ccccc2S1(=O)=O)Nc1ccc(Cl)cc1C(F)(F)F | n
SMILES | FECH block
CC1CCN(S(=O)(=O)c2ccc(N3C(=O)CCS3(=O)=O)cc2)CC1 | n
NS(=O)(=O)c1ccc(NC(=O)c2ccc(=O)n(Cc3ccc(Cl)cc3)c2)cc1 | n
Cc1cc(N(C)Cc2ncccc2C)nc(-c2ccccc2)n1 | n
CCOc1ccc(NC(=O)CN2CCCN(Cc3ccccc3)S2(=O)=O)cc1 | +
CCN1CCCC1CN1C(=O)c2c(NC(C)=O)c3cc(F)ccc3n2CC1(C)C(=O)NC1CCCC1 (centres undefined) | n
Cc1cccc(C)c1NCc1nc2nc3c(c(=O)n2[nH]1)CCC3 | +
CCc1c(C)nc2ncnn2c1Sc1ccc(NC(=O)Nc2cccc(OC)c2)cc1 | n
